About 79,000 compounds went through this panel and 15% of them were active in at least one assay; those are over-represented in the sample as a whole. Values without a mark were called inactive. Active and inactive are the calls of the source. Cut-off read from the data, not from the text of the source: active = growth inhibition above about 70%; inactive = the rest.

From PubChem BioAssay (NCI) come the findings set out here.

Experiment [1] is described as follows: NCI Yeast Anticancer Drug Screen. Data for the rad50 strain (AID 155).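 Note: 0% = growth of vehicle-only cultures of the same strain.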 The conditions noted are these: S. cerevisiae rad50 strain growth inhibition; at 50.0 µM; active compounds read high. The method, boiled down:
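Inhibition values express reduced yeast growth in compound-treated cultures relative to vehicle-treated controls.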

Experiment [2] can be described thus: NCI Yeast Anticancer Drug Screen. Data for the mec2-1 strain (AID 157). The conditions noted are these: S. cerevisiae mec2-1 strain, at 50.0 µM, active compounds read high. The procedure, abridged: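 Each compound was tested on mec2-1 yeast, a strain altered in DNA damage repair or cell cycle control. Growth inhibition is reported relative to vehicle.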
A short description of experiment [3]: NCI Yeast Anticancer Drug Screen. Data for the sgs1 mgt1 strain (AID 161).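 Note: 0% = growth of cultures given vehicle only.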 As to conditions: S. cerevisiae sgs1 mgt1 strain, at 50.0 µM, active compounds read high. The method, boiled down: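 Genetically altered yeast, compound exposure, growth inhibition relative to vehicle.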
The nature of experiment [4]: NCI Yeast Anticancer Drug Screen. Data for the cln2 rad14 strain (AID 165).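 Note: 0% = growth equal to vehicle treated cultures.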 As to conditions: S. cerevisiae cln2 rad14 strain, at 50.0 µM, active compounds read high. The procedure, abridged:
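Test compounds were added to cln2 rad14 yeast cultures; inhibition of growth was then determined by comparison with vehicle treatment.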

Experiment [5] in a line: NCI Yeast Anticancer Drug Screen. Data for the bub3 strain (AID 167). As to conditions: S. cerevisiae bub3 mutant strain, at 50.0 µM, active compounds read high. The method, boiled down: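 Steps: expose the mutant yeast strain to compound; grow alongside vehicle-treated cultures; measure growth; express inhibition against the vehicle cultures.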
Experiment [6] in a line: NCI Yeast Anticancer Drug Screen. Data for the mlh1 rad18 strain (AID 175). As to conditions: S. cerevisiae mlh1 rad18 strain growth inhibition; at 50.0 µM; active compounds read high. The procedure, abridged:
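Inhibition values reflect reduced growth of mutant yeast versus vehicle-treated controls following compound exposure; the mutations affect DNA damage repair.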

Regarding `Cn1cnc2c(=O)[nH]cnc21`, the growth inhibition in experiment [1] is 12.9%; in experiment [2], -12.7%; in experiment [3], -2.4%; in experiment [4], -4.8%; in experiment [5], 14.7%; in experiment [6], -8.5%.
On to `CN(CCO)CC(O)Cn1cnc2ncnc(N)c21` (stereo unspecified), for which the growth inhibition is 21.2% in experiment [1]; 12% in experiment [2]; 28.7% in experiment [3]; 13.4% in experiment [4]; 7% in experiment [5]; 33.5% in experiment [6].
As to `O/N=C/C(=Nc1ccc2ccccc2c1)NO`, the growth inhibition is 41% in experiment [1]; 3.25% in experiment [2]; -4.5% in experiment [3]; -18.2% in experiment [4]; -8.45% in experiment [5]; 23.5% in experiment [6].
Consider `Cc1cc(N)c2cc(N)ccc2n1`, for which the growth inhibition is 99.6% (active) in experiment [1]; 99.5% (active) in experiment [2]; 99.4% (active) in experiment [3]; 64.7% in experiment [4]; 99.2% (active) in experiment [5]; 98.2% (active) in experiment [6].
In the case of `CC(C)=C1CCC(CN(C)C)C1=O` (stereo unspecified), the growth inhibition in experiment [1] is 30.4%; in experiment [2], 4.7%; in experiment [3] it was 35%; in experiment [4], 5.35%; in experiment [5], -18.9%; in experiment [6], 7.55%.
With `CS(=O)(=O)CC1=NC(=N)N=C1CS(C)(=O)=O`, the growth inhibition in experiment [1] was 6.05%; in experiment [2] it was -14.9%; in experiment [3], -8.95%; in experiment [4], -4.85%; in experiment [5], -29.8%; in experiment [6], 2.1%.
Consider `CCCN1C(=O)CN(S(=O)(=O)c2ccc(Cl)cc2)C1=O`, for which the growth inhibition in experiment [1] is -1.1%; in experiment [2], 4.05%; in experiment [3], 3.6%; in experiment [4], -8%; in experiment [5], -1.25%; in experiment [6], -46.9%.
Turning to `CCOc1snc(C(Cl)(Cl)Cl)c1Cl`, the growth inhibition is 9.7% in experiment [1]; 15.3% in experiment [2]; 5.05% in experiment [3]; 18% in experiment [4]; 22.3% in experiment [5]; 8.2% in experiment [6].
`CCCCC(CC)COC(=O)Cc1ccccc1` (stereo unspecified): the growth inhibition in experiment [1] is 17.3%; in experiment [2], 17.1%; in experiment [3], 15.8%; in experiment [4], -5.85%; in experiment [5], 40.1%; in experiment [6], 34.7%.
`C=C(C)CC1(C)C(=O)CCC1O` (stereo unspecified): the growth inhibition in experiment [1] was -13.7%; in experiment [2], -15.8%; in experiment [3], 3.9%; in experiment [4], -30.8%; in experiment [5], 6.1%; in experiment [6], 6.25%.
Regarding `CCCCCCCCCCC(CCCCCCCCCC)=NN=C(CCCCCCCCCC)CCCCCCCCCC`, the growth inhibition in experiment [1] is -41.4%; in experiment [2] it was 9.45%; in experiment [3] it was 1.35%; in experiment [4] it was 25.9%; in experiment [5] it was 1.1%; in experiment [6], -9.3%.
As for `CC/C(Cl)=N\OC(=O)Nc1ccc(C#N)cc1`, the growth inhibition in experiment [1] was -44.8%; in experiment [2], 4.9%; in experiment [3], -19.4%; in experiment [4], 13.8%; in experiment [5], 46.3%; in experiment [6], -10.4%.
Turning to `CN(C(=O)c1ccco1)C(=S)N1CCN(c2ccccc2)CC1`, the growth inhibition in experiment [1] was -17%; in experiment [2], -1.95%; in experiment [3], -0.7%; in experiment [4], 10.2%; in experiment [5], 13.8%; in experiment [6] it was -13.3%.
Turning to `O=c1n(-c2ccccc2)c(=O)n2n1C1C3C4C5C1C5C2C43` (stereo unspecified), the growth inhibition in experiment [1] was -8.4%; in experiment [2], 8.95%; in experiment [3] it was 12.3%; in experiment [4], 5.85%; in experiment [5], 5%; in experiment [6], 12.8%.
In the case of `COC(=O)C1=C(C)NC(C)=C(C(=O)OC)C1c1cccc(NO)c1`, the growth inhibition in experiment [1] was 9.6%; in experiment [2] it was 16.4%; in experiment [3], 47.4%; in experiment [4], 24%; in experiment [5], 43.3%; in experiment [6] it was 2.85%.
As to `O=S(=O)(c1ccccc1)N1CCN(S(=O)(=O)c2ccccc2)c2ccccc21`, the growth inhibition is 58.9% in experiment [1]; 23.9% in experiment [2]; -3.75% in experiment [3]; 3.9% in experiment [4]; 43.6% in experiment [5]; 53.9% in experiment [6].
On to `c1ccc(-c2cc3nncc(-c4ccccc4)n3n2)cc1`, for which the growth inhibition in experiment [1] is -14.9%; in experiment [2], -9.95%; in experiment [3], -7.65%; in experiment [4] it was 13.9%; in experiment [5], 13.3%; in experiment [6], 3.55%.
Regarding `Nc1ccnc(=O)[nH]1`, the growth inhibition was -3.5% in experiment [1]; -11.7% in experiment [2]; -18.8% in experiment [3]; -20.8% in experiment [4]; 3.3% in experiment [5]; -36.8% in experiment [6].
Take `COCCc1c2ccccc2cc2ccccc12`: the growth inhibition is 24.9% in experiment [1]; 3.2% in experiment [2]; 10.4% in experiment [3]; 7.65% in experiment [4]; -22.1% in experiment [5]; 17.8% in experiment [6].
`NCCSSCCCCSSCCN`: the growth inhibition in experiment [1] was -8.95%; in experiment [2] it was -0.7%; in experiment [3], -13.7%; in experiment [4] it was -43.2%; in experiment [5], -1.2%; in experiment [6], -1.9%.
Turning to `CC[C@@]12C=CC(=S)N(CCSc3ccccc3)[C@@H]1c1c(n(S(=O)(=O)c3ccc(OC)cc3)c3ccccc13)CC2`, the growth inhibition in experiment [1] was -33%; in experiment [2] it was -1.2%; in experiment [3], 0.95%; in experiment [4], -53%; in experiment [5], -2.55%; in experiment [6] it was 6%.
